IL1B secr inh: inflammasome signaling inhibition, IL-1 beta readout; THP-1 LPS/ATP IL-1B secretion, AlphaLISA, 16 h; hits give low values; activity change, % at 57.5 µM; 360,000 compounds, 4.7% hits; AID 743279; in the data active = activity change below about -50%; inconclusive = mostly about -30% to -49%
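THP-1 cells pretreated 1 hr with compounds (up to 57.5 uM final), then stimulated with LPS (250 ng/mL final) plus ATP (1.25 mM final); secreted IL-1B measured by AlphaLISA after 16 hr, decreased signal indicating inhibition.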
DT40 TDP1 no CPT: qHTS for Inhibitors of human tyrosyl-DNA phosphodiesterase 1 (TDP1): qHTS in cells in absence of CPT; DT40 Tdp1-/- hTDP1 cells, no CPT, ATP luminescence, 48 h; Potency, µM (doses to about 46.2 µM), hits mostly inhibitors; 420,000 compounds, 15% hits; AID 686978, 2013; also: nearly all actives have a fitted effect of over 55% in size
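No-CPT arm: Tdp1-/-;hTDP1 DT40 cells (400/well) plus compounds, incubated ≥48 hr at 37 °C. Readout CellTiter-Glo luminescence.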
Six1-Eya2 blk: Six1/Eya2 interaction inhibition. Q15475+O00167. AlphaScreen GST-Six1/His-Eya2 binding, biochemical; hits give low values. activity change, % (test concentration not listed). 360,000 compounds, 0.56% hits. AID 651725; in the data active = activity change below about -65%; inconclusive = mostly about -30% to -63%
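Six1/Eya2 binding was read as AlphaScreen signal after compounds were pinned into GST-Six1 plus His-tagged Eya2 (5X stock 250/500 nM) in pH 8.0 Tris/NaCl/TCEP buffer, beads added, then incubated 1 h, 37 C, dark.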
DT40 TDP1 CPT: DT40-hTDP1 cell growth loss with CPT; chicken DT40 Tdp1-/-;hTDP1 cells + 20 nM CPT, ATP luminescence, 48 h; 420,000 compounds, 12% hits; Potency, µM (top dose mostly 46.2 µM), most hits filed as inhibitors; AID 686979; also: nearly all actives have a fitted effect of over 55% in size
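Chicken DT40 Tdp1-/- cells complemented with human TDP1, 400 cells/well, exposed to compounds plus 20 nM camptothecin for at least 48 h at 37 C; viability read as ATP content by CellTiter-Glo luminescence.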
CtBP-E1A inh: inhibitors of CtBP/E1A interaction | AlphaScreen GST-E1A/His-CtBP binding, 1536-well; hits give low values | activity change, % (no concentration beside the values) | 340,000 compounds, 0.49% hits | AID 651724; in the data active = activity change below about -65%; inconclusive = mostly about -30% to -63%
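Steps: dispense buffer (Tris pH 8.0, NaCl 300 mM, TCEP 1 mM, BSA, Tween 20); add 5X protein mix (GST-E1A, His-CtBP, 125 nM each); pin 23 nL compound; 2 h at 37 °C, dark; add 5X beads (50 ug/mL); 1 h; read.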
TDP1 inh: inhibitors of human tyrosyl-DNA phosphodiesterase TDP1; Q9NUW8; recombinant TDP1, AlphaScreen DNA substrate cleavage; Potency, µM (series often up to 130 µM), usual class: inhibitors; 350,000 compounds, 0.28% hits; AID 485290; also: nearly all actives have a fitted effect of over 40% in size
Target sequence (Q9NUW8 whole entry, looked up): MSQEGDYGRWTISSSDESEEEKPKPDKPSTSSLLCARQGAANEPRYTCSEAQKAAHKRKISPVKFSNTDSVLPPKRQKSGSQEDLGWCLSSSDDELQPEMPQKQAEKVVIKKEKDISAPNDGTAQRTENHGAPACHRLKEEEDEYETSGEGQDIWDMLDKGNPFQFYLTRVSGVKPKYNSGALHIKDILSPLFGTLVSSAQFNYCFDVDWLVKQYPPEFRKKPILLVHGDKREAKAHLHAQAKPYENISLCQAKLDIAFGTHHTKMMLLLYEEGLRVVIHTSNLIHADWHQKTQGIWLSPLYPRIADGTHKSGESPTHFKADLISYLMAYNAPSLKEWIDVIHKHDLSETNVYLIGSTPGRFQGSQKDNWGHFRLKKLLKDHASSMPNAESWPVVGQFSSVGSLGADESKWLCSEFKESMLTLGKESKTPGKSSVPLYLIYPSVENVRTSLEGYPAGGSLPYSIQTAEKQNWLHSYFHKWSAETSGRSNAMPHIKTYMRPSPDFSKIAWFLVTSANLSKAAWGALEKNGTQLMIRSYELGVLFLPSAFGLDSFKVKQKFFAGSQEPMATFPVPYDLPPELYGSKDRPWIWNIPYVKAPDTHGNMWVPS
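Enzyme-compound mixtures sat 15 min at room temperature, followed by a 5 min reaction with 15 nM final substrate and 10 min with AlphaScreen beads. Recombinant human Tdp1 was used at 1 nM final.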
Numbers stand for hits; – = inactive; ? = inconclusive; · = no result shown; [ ] = another dose, or the depositor's remark. Rows were chosen to be rich in hits. Some 18% of all compounds tested hit in one or more screens of this group. Unless noted, calls follow the shape of the dose curve; as a rule, active = well fitted curve in the direction sought with a large enough effect; inconclusive = small, poorly fitted or top-dose-only effect, or another doubt; inactive = no such curve, though single readings can be large; an effect the other way counts as inactive or inconclusive.

SMILES	IL1B secr inh	DT40 TDP1 no CPT	Six1-Eya2 blk	DT40 TDP1 CPT	CtBP-E1A inh	TDP1 inh
Cc1ccc(OCCNC(=O)c2ccc(C)o2)cc1	–	–	–	–	–	–
N#CC1=C2SCN(c3ccccc3)CN2C(=O)CC1c1cccs1 (stereo not given)	?	–	–	–	–	·
CC(=O)c1c(O)cc(O)cc1O	–	–	–	–	–	–
CC(NC(=O)Cc1cccs1)C(c1cccs1)N1CCN(c2ccccc2F)CC1 (stereo not given)	–	?	–	18µM	–	–
O=C(Cn1c(=O)c2cccn2c2ccc(F)cc21)N1CCN(c2ccccc2F)CC1	·	–	·	–	·	–
CN(Cc1ccccc1)C(=O)c1ccc(NC(=O)Cc2ccc(NC(=O)C3CCCN(C(=O)CCc4ccccc4)C3)cc2)cc1 (stereo not given)	–	14.6µM	–	10.3µM	–	·
CC(=O)NS(=O)(=O)c1ccc(NC(=O)c2ccc(NC(=O)c3cccs3)cc2)cc1	–	–	?	–	–	44.7µM
COc1cccc(-c2cncnc2NCc2ccc(OC)cc2OC)c1	·	16µM	·	?	·	–
COc1ccc(-n2cc(-c3ccc(OC)c(OC)c3)[nH]c2=S)cc1	–	?	–	–	–	–
CCOc1ccc(/C=N/NC(=O)c2cc(-c3ccccc3)nc3ccccc23)cc1O	–	?	–	?	·	·
CCc1nn(-c2cc(Oc3ccccc3)nc(-c3ccccc3)n2)c(N)c1C#N	–	?	–	?	–	–
Cc1ccc(C)c(NC(=S)N2CCN(c3ccccn3)CC2)c1	–	–	–	–	·	–
COc1cccc(C2=CC(c3cccc(OC)c3OC)n3nnnc3N2)c1 (stereo not given)	–	16µM	–	12µM	–	–
CN(CC(=O)Nc1sc2c(c1C#N)CCCCC2)Cc1nc2ccccc2c(=O)[nH]1	–	18.4µM	?	?	–	–
O=C1c2ccc(-c3ccc(F)cc3OCc3ccccc3)cc2S(=O)(=O)c2cccc(C(=O)N3CCCC3)c21	–	15µM	–	13µM	·	–
CN1CCN(c2ccc(-c3nc(-c4ccccc4)no3)cc2[N+](=O)[O-])CC1	·	14.6µM	·	?	·	–
O=[N+]([O-])c1ccc(NCCOc2ccccc2Cl)nc1	-65.6	–	–	–	–	–
COc1cccc(CN(C)C(=O)C2CSC3(C)CCC(=O)N23)c1OC (stereo not given)	–	–	–	–	–	–
CC(=O)Nc1ccc(OCC(O)Cn2c(C)nc3ccccc32)cc1 (stereo not given)	–	?	–	?	–	–
O=C(NC(=S)NC1CCSC1=O)c1cccs1 (stereo not given)	–	29µM	–	–	–	–
O=C(CCC(=O)NCCO)NCCO	–	–	–	–	–	–
O=C(NCC1CCCO1)c1ccc(S(=O)(=O)N2CCC(c3nc4ccc(Cl)cc4[nH]3)CC2)cc1 (stereo not given)	–	23µM	–	26µM	–	–
COc1cccc2sc(N(CCCN(C)C)C(=O)c3ccc(S(=O)(=O)N4CCCc5ccccc54)cc3)nc12	-50	?	–	?	–	–
CCCC(C)NC(=S)NC(=O)c1cc(S(=O)(=O)N2CCOCC2)ccc1C (stereo not given)	–	13µM	–	20.6µM	–	–
CC(Cc1cccs1)NC(=O)Nc1ccc([N+](=O)[O-])cc1 (stereo not given)	–	16µM	–	?	·	–
SMILES	IL1B secr inh	DT40 TDP1 no CPT	Six1-Eya2 blk	DT40 TDP1 CPT	CtBP-E1A inh	TDP1 inh
Cc1ccc(Cn2ccsc2=NC(=O)CCl)cc1	-100	5.8µM	–	12µM	–	–
CCOC(=O)N1c2ccccc2Sc2ccccc21	–	?	–	–	·	–
CCN(CC)C(=O)c1sc2nc(Cc3ccccc3)[nH]c(=O)c2c1C	?	–	–	?	–	–
O=C(NCc1ccncc1)c1nc(-c2cccs2)no1	–	–	–	–	–	–
C/C(=N\NC(=O)CC1(C)OCCO1)c1cccs1	–	–	–	–	–	–
O=C(NCC1(c2ccccc2)CCCC1)c1ccc(Br)cc1	–	?	–	?	–	–
